# Results published in PubChem BioAssay (NCI).
# About 79,000 compounds went through this panel and 15% of them were active in at least one assay; those are over-represented in the sample as a whole. Unmarked numbers belong to inactive results. Activity calls are given as the source filed them. Cut-off read from the data, not from the text of the source: active = growth inhibition above about 70%; inactive = the rest.
# Experiments:
# [1] = NCI Yeast Anticancer Drug Screen. Data for the rad52 strain (AID 147);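 note: 0% = growth of vehicle-treated control cultures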; details: S. cerevisiae rad52 mutant growth inhibition, hits give high values
# Procedure, shortened: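 Measured: yeast growth inhibition. System: strain with a defined DNA damage repair alteration. Reference: vehicle-treated control cultures.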
# [2] = NCI Yeast Anticancer Drug Screen. Data for the wt1 strain (AID 149);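 note: 0% = growth of vehicle-treated wt1 cultures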; details: S. cerevisiae wt1 strain (SPY 50644) growth inhibition, hits give high values
# Procedure, shortened: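 wt1 strain grown with compound or vehicle; inhibition taken from the growth difference.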
# [3] = NCI Yeast Anticancer Drug Screen. Data for the rad50EPP+ strain (AID 151);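 note: 0% = growth of vehicle-treated control cultures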; details: S. cerevisiae rad50 mutant strain, hits give high values
# Procedure, shortened: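 One strain with a rad50 alteration (rad50EPP+) was compound-treated, its growth then compared to that of vehicle controls.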
# [4] = NCI Yeast Anticancer Drug Screen. Data for the rad50 strain (AID 155);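 note: 0% = growth of vehicle-only cultures of the same strain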; details: S. cerevisiae rad50 strain growth inhibition, hits give high values
# Procedure, shortened: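 DNA repair mutant yeast, compound exposure, growth read-out; inhibition is taken relative to vehicle.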
# [5] = NCI Yeast Anticancer Drug Screen. Data for the mec2-1 strain (AID 157); details: S. cerevisiae mec2-1 strain, hits give high values
# Procedure, shortened: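 Test agents were screened against the mec2-1 yeast strain, with defined DNA repair or cell cycle alteration. Growth was scored as inhibition against vehicle-only controls.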
# [6] = NCI Yeast Anticancer Drug Screen. Data for the rad14 strain (AID 159);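 note: 0% = growth of vehicle-treated control cultures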; details: S. cerevisiae rad14 strain growth inhibition, hits give high values
# Procedure, shortened: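 DNA repair-defective yeast, compound-exposed; % growth inhibition derived by comparison with vehicle-treated controls.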
# [7] = NCI Yeast Anticancer Drug Screen. Data for the sgs1 mgt1 strain (AID 161);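 note: 0% = growth of cultures given vehicle only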; details: S. cerevisiae sgs1 mgt1 strain, hits give high values
# Procedure, shortened: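 Genetically altered yeast, compound exposure, growth inhibition relative to vehicle.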
# [8] = NCI Yeast Anticancer Drug Screen. Data for the CLN2oe strain (AID 163);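 note: 0% = growth of vehicle-only control cultures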; details: S. cerevisiae CLN2oe strain, hits give high values
# Procedure, shortened: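 Here, growth inhibition in a cell-cycle-altered yeast strain after compound exposure was quantified against vehicle control growth.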
# [9] = NCI Yeast Anticancer Drug Screen. Data for the cln2 rad14 strain (AID 165);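 note: 0% = growth equal to vehicle treated cultures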; details: S. cerevisiae cln2 rad14 strain, hits give high values
# Procedure, shortened: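 Growth of compound-exposed yeast (cln2 rad14 genotype) measured and expressed as inhibition relative to vehicle.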
# [10] = NCI Yeast Anticancer Drug Screen. Data for the bub3 strain (AID 167); details: S. cerevisiae bub3 mutant strain, hits give high values
# Procedure, shortened: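 In this screen, a yeast mutant lacking normal mitotic checkpoint function is challenged with compound. Relative growth versus vehicle gives the inhibition value.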
# [11] = NCI Yeast Anticancer Drug Screen. Data for the wt2 strain (AID 169);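 note: 0% = growth of vehicle-treated yeast cultures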; details: S. cerevisiae wt2 strain growth inhibition, hits give high values
# Procedure, shortened: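 Genetically defined yeast strains from a DNA-repair/cell-cycle panel were used. Compound-exposed yeast growth was measured, and the inhibition was calculated relative to vehicle treatment.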
# [12] = NCI Yeast Anticancer Drug Screen. Data for the mlh1 strain (AID 171);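 note: 0% = growth of vehicle-treated control cultures of the same strain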; details: S. cerevisiae mlh1 strain growth inhibition, hits give high values
# Procedure, shortened: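 Here the genetically defined yeast mutant is grown with each compound, and the extent to which its growth falls below that of vehicle-exposed cells is reported.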
# [13] = NCI Yeast Anticancer Drug Screen. Data for the sgs1 strain (AID 173);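 note: 0% = growth of vehicle-only control cultures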; details: S. cerevisiae sgs1 mutant, hits give high values
# Procedure, shortened: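 Relative growth inhibition, referenced to vehicle, was determined in a yeast strain with a defined alteration affecting DNA damage repair or cell cycle control after compound exposure.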
# [14] = NCI Yeast Anticancer Drug Screen. Data for the mlh1 rad18 strain (AID 175); details: S. cerevisiae mlh1 rad18 strain growth inhibition, hits give high values
# Procedure, shortened: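 In this whole-cell yeast screen, a strain with altered DNA damage repair is challenged with compound, and its growth is measured against matched vehicle-treated controls.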
# [15] = NCI Yeast Anticancer Drug Screen. Data for the rad18 strain (AID 177); details: S. cerevisiae rad18 mutant growth inhibition, hits give high values
# Procedure, shortened: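 Screen uses a yeast strain with a defined lesion in DNA damage repair; compound effect is read as loss of growth compared to untreated vehicle cultures.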
# [16] = at 5.0 µM (retest, dose inferred, filed as 0.5)
# [17] = at 50.0 µM (retest, dose inferred, filed as 5.0)
smiles,measurement,setting,value
O=C(O)c1[nH]c(=O)c2ccccc2c1Nc1ccccc1,growth inhibition,[1]; at 1.2 µM,-2%
same,growth inhibition,[1]; at 3.7 µM,-1%
same,growth inhibition,[1]; at 11.0 µM,2%
same,growth inhibition,[1]; at 33.0 µM,4%
same,growth inhibition,[1]; at 100.0 µM,3%
same,growth inhibition,[2]; at 1.2 µM,-1%
same,growth inhibition,[2]; at 3.7 µM,-2%
same,growth inhibition,[2]; at 11.0 µM,-2%
same,growth inhibition,[2]; at 33.0 µM,-1%
same,growth inhibition,[2]; at 100.0 µM,1%
same,growth inhibition,[3]; at 1.2 µM,-3%
same,growth inhibition,[3]; at 3.7 µM,-2%
same,growth inhibition,[3]; at 11.0 µM,0%
same,growth inhibition,[3]; at 33.0 µM,-1%
same,growth inhibition,[3]; at 100.0 µM,6%
same,growth inhibition,[4]; at 1.2 µM,-3%
same,growth inhibition,[4]; at 3.7 µM,-1%
same,growth inhibition,[4]; [16],-6%
same,growth inhibition,[4]; at 11.0 µM,1%
same,growth inhibition,[4]; at 33.0 µM,4%
same,growth inhibition,[4]; [17],-11%
same,growth inhibition,[4]; at 50.0 µM,-0.85%
same,growth inhibition,[4]; at 100.0 µM,0%
same,growth inhibition,[5]; at 1.2 µM,-3%
same,growth inhibition,[5]; at 3.7 µM,-3%
same,growth inhibition,[5]; [16],-13%
same,growth inhibition,[5]; at 11.0 µM,-2%
same,growth inhibition,[5]; at 33.0 µM,1%
same,growth inhibition,[5]; [17],-24%
same,growth inhibition,[5]; at 50.0 µM,-1.2%
same,growth inhibition,[5]; at 100.0 µM,3%
same,growth inhibition,[6]; at 1.2 µM,-3%
same,growth inhibition,[6]; at 3.7 µM,-3%
same,growth inhibition,[6]; at 11.0 µM,1%
same,growth inhibition,[6]; at 33.0 µM,1%
same,growth inhibition,[6]; at 100.0 µM,2%
same,growth inhibition,[7]; [16],0%
same,growth inhibition,[7]; [17],5%
same,growth inhibition,[7]; at 50.0 µM,10.3%
same,growth inhibition,[8]; at 1.2 µM,-3%
same,growth inhibition,[8]; at 3.7 µM,1%
same,growth inhibition,[8]; at 11.0 µM,-2%
same,growth inhibition,[8]; at 33.0 µM,-1%
same,growth inhibition,[8]; at 100.0 µM,1%
same,growth inhibition,[9]; [16],-23%
same,growth inhibition,[9]; [17],41%
same,growth inhibition,[9]; at 50.0 µM,-10.4%
same,growth inhibition,[10]; at 1.2 µM,-2%
same,growth inhibition,[10]; at 3.7 µM,-2%
same,growth inhibition,[10]; [16],-4%
same,growth inhibition,[10]; at 11.0 µM,-3%
same,growth inhibition,[10]; at 33.0 µM,-3%
same,growth inhibition,[10]; [17],-11%
same,growth inhibition,[10]; at 50.0 µM,-6.6%
same,growth inhibition,[10]; at 100.0 µM,-2%
same,growth inhibition,[11]; at 1.2 µM,-3%
same,growth inhibition,[11]; at 3.7 µM,-3%
same,growth inhibition,[11]; at 11.0 µM,-2%
same,growth inhibition,[11]; at 33.0 µM,-4%
same,growth inhibition,[11]; at 100.0 µM,0%
same,growth inhibition,[12]; at 1.2 µM,-2%
same,growth inhibition,[12]; at 3.7 µM,0%
same,growth inhibition,[12]; at 11.0 µM,0%
same,growth inhibition,[12]; at 33.0 µM,1%
same,growth inhibition,[12]; at 100.0 µM,4%
same,growth inhibition,[13]; at 1.2 µM,-7%
same,growth inhibition,[13]; at 3.7 µM,-3%
same,growth inhibition,[13]; at 11.0 µM,1%
same,growth inhibition,[13]; at 33.0 µM,1%
same,growth inhibition,[13]; at 100.0 µM,2%
same,growth inhibition,[14]; [16],-14%
same,growth inhibition,[14]; [17],-8%
same,growth inhibition,[14]; at 50.0 µM,7.5%
same,growth inhibition,[15]; at 1.2 µM,-2%
same,growth inhibition,[15]; at 3.7 µM,-1%
same,growth inhibition,[15]; at 11.0 µM,0%
same,growth inhibition,[15]; at 33.0 µM,0%
same,growth inhibition,[15]; at 100.0 µM,6%
N#CC(=S)Nc1cccc(Cl)c1,growth inhibition,[1]; at 1.2 µM,3%
same,growth inhibition,[1]; at 3.7 µM,1%
same,growth inhibition,[1]; at 11.0 µM,10%
same,growth inhibition,[1]; at 33.0 µM,26%
same,growth inhibition,[1]; at 100.0 µM,50%
same,growth inhibition,[2]; at 1.2 µM,7%
same,growth inhibition,[2]; at 3.7 µM,10%
same,growth inhibition,[2]; at 11.0 µM,23%
same,growth inhibition,[2]; at 33.0 µM,31%
same,growth inhibition,[2]; at 100.0 µM,41%
same,growth inhibition,[3]; at 1.2 µM,-12%
same,growth inhibition,[3]; at 3.7 µM,2%
same,growth inhibition,[3]; at 11.0 µM,10%
same,growth inhibition,[3]; at 33.0 µM,25%
same,growth inhibition,[3]; at 100.0 µM,46%
same,growth inhibition,[4]; at 1.2 µM,5%
same,growth inhibition,[4]; at 3.7 µM,8%
same,growth inhibition,[4]; [16],39%
same,growth inhibition,[4]; at 11.0 µM,3%
same,growth inhibition,[4]; at 33.0 µM,18%
same,growth inhibition,[4]; [17],82% (active)
same,growth inhibition,[4]; at 50.0 µM,46.9%
same,growth inhibition,[4]; at 100.0 µM,51%
same,growth inhibition,[5]; at 1.2 µM,28%
same,growth inhibition,[5]; at 3.7 µM,19%
same,growth inhibition,[5]; [16],19%
same,growth inhibition,[5]; at 11.0 µM,33%
same,growth inhibition,[5]; at 33.0 µM,28%
same,growth inhibition,[5]; [17],64%
same,growth inhibition,[5]; at 50.0 µM,57%
same,growth inhibition,[5]; at 100.0 µM,80% (active)
same,growth inhibition,[6]; at 1.2 µM,2%
same,growth inhibition,[6]; at 3.7 µM,-6%
same,growth inhibition,[6]; at 11.0 µM,9%
same,growth inhibition,[6]; at 33.0 µM,35%
same,growth inhibition,[6]; at 100.0 µM,79% (active)
same,growth inhibition,[7]; [16],28%
same,growth inhibition,[7]; [17],68%
same,growth inhibition,[7]; at 50.0 µM,66.7%
same,growth inhibition,[8]; at 1.2 µM,8%
same,growth inhibition,[8]; at 3.7 µM,28%
same,growth inhibition,[8]; at 11.0 µM,17%
same,growth inhibition,[8]; at 33.0 µM,43%
same,growth inhibition,[8]; at 100.0 µM,54%
same,growth inhibition,[9]; [16],8%
same,growth inhibition,[9]; [17],27%
same,growth inhibition,[9]; at 50.0 µM,17.6%
same,growth inhibition,[10]; at 1.2 µM,12%
same,growth inhibition,[10]; at 3.7 µM,7%
same,growth inhibition,[10]; [16],26%
same,growth inhibition,[10]; at 11.0 µM,2%
same,growth inhibition,[10]; at 33.0 µM,41%
same,growth inhibition,[10]; [17],63%
same,growth inhibition,[10]; at 50.0 µM,51.3%
same,growth inhibition,[10]; at 100.0 µM,67%
same,growth inhibition,[11]; at 1.2 µM,2%
same,growth inhibition,[11]; at 3.7 µM,5%
same,growth inhibition,[11]; at 11.0 µM,-22%
same,growth inhibition,[11]; at 33.0 µM,31%
same,growth inhibition,[11]; at 100.0 µM,94% (active)
same,growth inhibition,[12]; at 1.2 µM,2%
same,growth inhibition,[12]; at 3.7 µM,7%
same,growth inhibition,[12]; at 11.0 µM,26%
same,growth inhibition,[12]; at 33.0 µM,43%
same,growth inhibition,[12]; at 100.0 µM,78% (active)
same,growth inhibition,[13]; at 1.2 µM,2%
same,growth inhibition,[13]; at 3.7 µM,7%
same,growth inhibition,[13]; at 11.0 µM,24%
same,growth inhibition,[13]; at 33.0 µM,43%
same,growth inhibition,[13]; at 100.0 µM,70% (active)
same,growth inhibition,[14]; [16],64%
same,growth inhibition,[14]; [17],86% (active)
same,growth inhibition,[14]; at 50.0 µM,88.4% (active)
same,growth inhibition,[15]; at 1.2 µM,1%
same,growth inhibition,[15]; at 3.7 µM,12%
same,growth inhibition,[15]; at 11.0 µM,23%
same,growth inhibition,[15]; at 33.0 µM,37%
same,growth inhibition,[15]; at 100.0 µM,58%
